Assay [1] can be described thus: NCI Yeast Anticancer Drug Screen. Data for the rad50 strain (AID 155).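 Also: 0% = growth of vehicle-only cultures of the same strain.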 The settings on record: S. cerevisiae rad50 strain growth inhibition, hits give high values. Put shortly: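 Yeast carrying a defined DNA repair defect were exposed to test compounds, and growth was compared with vehicle-treated controls to give percent inhibition.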
Assay [2] can be described thus: NCI Yeast Anticancer Drug Screen. Data for the mec2-1 strain (AID 157). The settings on record: S. cerevisiae mec2-1 strain, hits give high values. Put shortly: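 Strain: mec2-1 (DNA repair/cell cycle alteration). Compound exposure, then growth measured; inhibition expressed relative to vehicle.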
Assay [3] can be described thus: NCI Yeast Anticancer Drug Screen. Data for the sgs1 mgt1 strain (AID 161).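 Also: 0% = growth of cultures given vehicle only.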 As to conditions: S. cerevisiae sgs1 mgt1 strain, hits give high values. Summed up: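 Read-out: growth inhibition vs vehicle controls. Cells: mutant yeast strain deficient in DNA damage repair.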
Assay [4] in a line: NCI Yeast Anticancer Drug Screen. Data for the cln2 rad14 strain (AID 165).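 Also: 0% = growth equal to vehicle treated cultures.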 The settings on record: S. cerevisiae cln2 rad14 strain, hits give high values. Summed up: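 Compounds are applied to the cln2 rad14 yeast strain, and growth is then compared with that of vehicle-treated cultures to give inhibition.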
The nature of assay [5]: NCI Yeast Anticancer Drug Screen. Data for the bub3 strain (AID 167). As to conditions: S. cerevisiae bub3 mutant strain, hits give high values. Put shortly: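 Compounds were applied to a genetically altered yeast strain carrying a cell-cycle control defect. Growth inhibition was scored against vehicle-treated controls.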
A short description of assay [6]: NCI Yeast Anticancer Drug Screen. Data for the mlh1 rad18 strain (AID 175). As to conditions: S. cerevisiae mlh1 rad18 strain growth inhibition, hits give high values. Summed up:
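Read-out is yeast growth inhibition, calculated against vehicle-only controls. The compound was applied to a strain engineered with DNA damage repair alterations.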

[7] abbreviates: at 5.0 µM (retest, dose inferred, filed as 0.5).
Where [8] appears, read: at 50.0 µM (retest, dose inferred, filed as 5.0).

Structures are written as SMILES. This is part of a sample that, as a whole, favours compounds with a hit. Of some 79,000 tested, about 15% had one in any assay. Unmarked numbers belong to inactive results. Active and inactive are the calls of the source. Rule as the data show it: active = growth inhibition above about 70%; inactive = the rest.

Consider `O=C(O)C(CSC(c1ccccc1)c1ccccc1)NC(=O)C(c1ccccc1)c1ccccc1` (stereo not given), for which the growth inhibition in assay [1] (setting [7]) is 6%; in assay [1] (setting [8]), 86% (active); in assay [1] (at 50.0 µM), 52.5%; in assay [2] (setting [7]) it was 11%; in assay [2] (setting [8]), 89% (active); in assay [2] (at 50.0 µM), 83.3% (active). For the same compound, the growth inhibition in assay [3] (setting [7]) is 11%; in assay [3] (setting [8]), 86% (active); in assay [3] (at 50.0 µM), 69.8%; in assay [4] (setting [7]), 15%; in assay [4] (setting [8]), 84% (active); in assay [4] (at 50.0 µM), 96.2% (active). For the same compound, the growth inhibition in assay [5] (setting [7]) was 8%; in assay [5] (setting [8]), 64%; in assay [5] (at 50.0 µM) it was 85.7% (active); in assay [6] (setting [7]), 9%; in assay [6] (setting [8]), 88% (active); in assay [6] (at 50.0 µM), 97.1% (active).
In the case of `[C-]#[O+].[Cl][Sn]([Cl])[Cl].[Cl][Sn]([Cl])[Cl].[Pt].c1ccncc1`, the growth inhibition in assay [1] (setting [7]) is -11%; in assay [1] (setting [8]) it was 97% (active); in assay [1] (at 50.0 µM), 56.2%; in assay [2] (setting [7]), 9%; in assay [2] (setting [8]) it was 95% (active); in assay [2] (at 50.0 µM) it was 54.8%. Moreover, the growth inhibition in assay [3] (setting [7]) was 3%; in assay [3] (setting [8]) it was 98% (active); in assay [3] (at 50.0 µM), 75.3% (active); in assay [4] (setting [7]), 3%; in assay [4] (setting [8]), 78% (active); in assay [4] (at 50.0 µM), 41.8%. Further, the growth inhibition in assay [5] (setting [7]) is -13%; in assay [5] (setting [8]), 47%; in assay [5] (at 50.0 µM), 62.1%; in assay [6] (setting [7]), -1%; in assay [6] (setting [8]), 98% (active); in assay [6] (at 50.0 µM) it was 70.5% (active).
As to `CC1(Br)Cc2ccccc2C1=O` (stereo not given), the growth inhibition in assay [1] (setting [7]) is 3%; in assay [1] (setting [8]), 43%; in assay [1] (at 50.0 µM), -2.2%; in assay [2] (setting [7]), 4%; in assay [2] (setting [8]) it was 33%; in assay [2] (at 50.0 µM), 37.2%. The growth inhibition is 2% in assay [3] (setting [7]); 31% in assay [3] (setting [8]); 42.3% in assay [3] (at 50.0 µM); 1% in assay [4] (setting [7]); 16% in assay [4] (setting [8]); -35% in assay [4] (at 50.0 µM). The growth inhibition in assay [5] (setting [7]) is -2%; in assay [5] (setting [8]), 36%; in assay [5] (at 50.0 µM), 70% (active); in assay [6] (setting [7]), 4%; in assay [6] (setting [8]), 34%; in assay [6] (at 50.0 µM), 20.4%.
With `CN(C)N(P(N)(Cl)(c1ccccc1)c1ccccc1)P(N)(Cl)(c1ccccc1)c1ccccc1`, the growth inhibition was 13% in assay [1] (setting [7]); 90% (active) in assay [1] (setting [8]); 63.2% in assay [1] (at 50.0 µM); 22% in assay [2] (setting [7]); 97% (active) in assay [2] (setting [8]); 54.5% in assay [2] (at 50.0 µM). Further, the growth inhibition in assay [3] (setting [7]) is -221%; in assay [3] (setting [8]), 96% (active); in assay [3] (at 50.0 µM), 44.9%; in assay [4] (setting [7]), 0%; in assay [4] (setting [8]), 88% (active); in assay [4] (at 50.0 µM), 58.5%. Moreover, the growth inhibition in assay [5] (setting [7]) is 4%; in assay [5] (setting [8]) it was 88% (active); in assay [5] (at 50.0 µM) it was 49.5%; in assay [6] (setting [7]), 25%; in assay [6] (setting [8]) it was 96% (active); in assay [6] (at 50.0 µM), 50.6%.
For the compound `N#CC(Cl)(Cl)CCl`, the growth inhibition was 6% in assay [1] (setting [7]); 41% in assay [1] (setting [8]); -16.8% in assay [1] (at 50.0 µM); -4% in assay [2] (setting [7]); 15% in assay [2] (setting [8]); 13.2% in assay [2] (at 50.0 µM). Besides, the growth inhibition in assay [3] (setting [7]) is 4%; in assay [3] (setting [8]), 42%; in assay [3] (at 50.0 µM) it was -9%; in assay [4] (setting [7]), -5%; in assay [4] (setting [8]) it was 33%; in assay [4] (at 50.0 µM), 47%. The growth inhibition was 6% in assay [5] (setting [7]); 99% (active) in assay [5] (setting [8]); 0.15% in assay [5] (at 50.0 µM); 2% in assay [6] (setting [7]); 38% in assay [6] (setting [8]); 2.5% in assay [6] (at 50.0 µM).
As for `CCC(=O)C(CCN1CCC(N2C(=O)C(CCC#N)c3ccccc32)CC1)(c1ccccc1)c1ccccc1` (stereo not given), the growth inhibition was -3% in assay [1] (setting [7]); -3% in assay [1] (setting [8]); -7.55% in assay [1] (at 50.0 µM); -6% in assay [2] (setting [7]); -6% in assay [2] (setting [8]); -23.4% in assay [2] (at 50.0 µM). For the same compound, the growth inhibition in assay [3] (setting [7]) was 8%; in assay [3] (setting [8]) it was -3%; in assay [3] (at 50.0 µM), 10.8%; in assay [4] (setting [7]), -2%; in assay [4] (setting [8]), 14%; in assay [4] (at 50.0 µM) it was 3.15%. In addition, the growth inhibition in assay [5] (setting [7]) was -1%; in assay [5] (setting [8]) it was -17%; in assay [5] (at 50.0 µM), 10.2%; in assay [6] (setting [7]), -23%; in assay [6] (setting [8]) it was 1%; in assay [6] (at 50.0 µM), 32.2%.
For the compound `[C-]#[O+].[C-]#[O+].[C-]#[O+].[C-]#[O+].[Mo].c1cnc2c(c1)ccc1cccnc12`, the growth inhibition is -2% in assay [1] (setting [7]); 0% in assay [1] (setting [8]); 81% (active) in assay [1] (at 50.0 µM); -8% in assay [2] (setting [7]); -6% in assay [2] (setting [8]); 60.4% in assay [2] (at 50.0 µM). Also, the growth inhibition in assay [3] (setting [7]) was -6%; in assay [3] (setting [8]), -2%; in assay [3] (at 50.0 µM), 71.4% (active); in assay [4] (setting [7]) it was -5%; in assay [4] (setting [8]), -17%; in assay [4] (at 50.0 µM), 39.6%. The growth inhibition in assay [5] (setting [7]) is -1%; in assay [5] (setting [8]) it was 6%; in assay [5] (at 50.0 µM), 79.1% (active); in assay [6] (setting [7]), -4%; in assay [6] (setting [8]) it was -8%; in assay [6] (at 50.0 µM) it was 81.9% (active).
Take `CCCCCN1C(=O)C2C(C1=O)C1(Cl)C(Cl)=C(Cl)C2(Cl)C1(Cl)Cl` (stereo not given): the growth inhibition in assay [1] (setting [7]) is 37%; in assay [1] (setting [8]), 95% (active); in assay [1] (at 50.0 µM), 97% (active); in assay [2] (setting [7]), 35%; in assay [2] (setting [8]), 97% (active); in assay [2] (at 50.0 µM), 96.4% (active). Also, the growth inhibition in assay [3] (setting [7]) was 16%; in assay [3] (setting [8]) it was 95% (active); in assay [3] (at 50.0 µM) it was 96.4% (active); in assay [4] (setting [7]) it was 16%; in assay [4] (setting [8]), 95% (active); in assay [4] (at 50.0 µM), 95.2% (active). Moreover, the growth inhibition in assay [5] (setting [7]) is 12%; in assay [5] (setting [8]), 96% (active); in assay [5] (at 50.0 µM), 97.5% (active); in assay [6] (setting [7]) it was 33%; in assay [6] (setting [8]), 96% (active); in assay [6] (at 50.0 µM), 95.6% (active).
Take `CC1Oc2cc3c(-c4c(O)cc(O)c5c(O)c6c(cc45)OC(C)C(C)C6=O)c(O)cc(O)c3c(O)c2C(=O)C1C` (stereo not given): the growth inhibition in assay [1] (setting [7]) was 8%; in assay [1] (setting [8]), 85% (active); in assay [1] (at 50.0 µM), 83.1% (active); in assay [2] (setting [7]), -10%; in assay [2] (setting [8]) it was 83% (active); in assay [2] (at 50.0 µM), 84.2% (active). Besides, the growth inhibition in assay [3] (setting [7]) was -2%; in assay [3] (setting [8]), 86% (active); in assay [3] (at 50.0 µM), 83% (active); in assay [4] (setting [7]), 30%; in assay [4] (setting [8]) it was 69%; in assay [4] (at 50.0 µM), 82.8% (active). Also, the growth inhibition in assay [5] (setting [7]) is -8%; in assay [5] (setting [8]) it was 81% (active); in assay [5] (at 50.0 µM) it was 81.2% (active); in assay [6] (setting [7]), 10%; in assay [6] (setting [8]), 84% (active); in assay [6] (at 50.0 µM), 84.2% (active).
For the compound `O=[N+]([O-])C=C([SH2+])[SH2+].O=[N+]([O-])C=C([SH2+])[SH2+].[Ni+2].c1ccc(C[P+](c2ccccc2)(c2ccccc2)c2ccccc2)cc1`, the growth inhibition is 3% in assay [1] (setting [7]); 44% in assay [1] (setting [8]); 93.5% (active) in assay [1] (at 50.0 µM); 7% in assay [2] (setting [7]); 72% (active) in assay [2] (setting [8]); 97.7% (active) in assay [2] (at 50.0 µM). The growth inhibition in assay [3] (setting [7]) was 5%; in assay [3] (setting [8]), 52%; in assay [3] (at 50.0 µM), 96.7% (active); in assay [4] (setting [7]), -7%; in assay [4] (setting [8]), 19%; in assay [4] (at 50.0 µM), 87.8% (active). Besides, the growth inhibition was -1% in assay [5] (setting [7]); 47% in assay [5] (setting [8]); 96.2% (active) in assay [5] (at 50.0 µM); 26% in assay [6] (setting [7]); 83% (active) in assay [6] (setting [8]); 93.3% (active) in assay [6] (at 50.0 µM).

The values are drawn from PubChem BioAssay (NCI).
